Measured values published in PubChem BioAssay (EPA / NIEHS).
Results filed as inconclusive are left out. Calls of active or inactive are those of the source. Rule for the calls: active = hit-call score of the fitted dose curve at least 0.9, where 1 is the maximum; inconclusive = response in the unintended direction; inactive = score below 0.9.

What was measured:
[1] = TOX21_p53_BLA_p2_viability: Viability Assessment in the Tox21 HCT-116 p53 Agonism Beta-lactamase Assay, Phase 2 (AID 2283591);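 note: compound exposure lasted 16 h at 37 °C; actives lower the ATP signal meaning cytotoxicity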
Summary of the method: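 HCT-116 p53-bla cells (4000/well) rested 5 h at 37C, then received compounds in DMSO (217-fold dilution) for 16 h at 37C, 5% CO2. After the CCF4 read, CellTiter-Glo was added; ATP luminescence was read after 30 min at room temperature.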

[2] = target: Cellular tumor antigen p53 (Homo sapiens) (UniProt P04637); assay: TOX21_p53_BLA_p5_ratio: Tox21 HCT-116 p53 Agonism Beta-lactamase Assay, Ratio, Phase 5 (AID 2283599)
Summary of the method: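 HCT-116 cells carrying a p53-inducible beta-lactamase reporter were seeded at 4000 cells/well and dosed after 5 h with compound in DMSO (217-fold dilution). After 16 h at 37C, CCF4-AM substrate was added for 2 h, and the 460/530 nm emission ratio was scored as gain-of-signal versus DMSO.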

[3] = TOX21_p53_BLA_p5_viability: Viability Assessment in the Tox21 HCT-116 p53 Agonism Beta-lactamase Assay, Phase 5 (AID 2283600)
Summary of the method: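 Compounds, pinned from DMSO at 217-fold dilution, were left on the cells for 16 h. The viability endpoint was ATP content measured by CellTiter-Glo luminescence, where falling signal reflects cytotoxicity.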

[4] = target: Cellular tumor antigen p53 (Homo sapiens) (UniProt P04637); assay: TOX21_p53_BLA_p4_ratio: Tox21 HCT-116 p53 Agonism Beta-lactamase Assay, Ratio, Phase 4 (AID 2283601)
Summary of the method: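 HCT116 cells carrying an inducible beta-lactamase reporter were plated at 4000 cells/well, rested 5 h, then exposed to compounds in DMSO (217-fold dilution) for 16 h at 37C. CCF4-AM substrate was loaded 2 h at room temperature; 460/530 nm emission ratio scored gain-of-signal versus DMSO.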

[5] = TOX21_p53_BLA_p4_viability: Viability Assessment in the Tox21 HCT-116 p53 Agonism Beta-lactamase Assay, Phase 4 (AID 2283597);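 note: hits lower the luminescence signal meaning cytotoxicity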
Summary of the method: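 We seeded HCT116 p53 reporter cells at 4000/well and waited 5 h. We then added compounds in DMSO at a 217-fold dilution and incubated for 16 h. Viability was read as CellTiter-Glo luminescence after 30 min at RT.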

PGR (gene 5241) [6] = target: PGR (gene 5241) (UniProt P06401); assay: TOX21_PR_BLA_Followup_Antagonist_ratio: Tox21 HEK293 Progesterone Receptor (PR) Antagonism Beta-lactamase Follow-Up Assay, Ratio (AID 2283934)
Summary of the method: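 PR-UAS-bla HEK293T cells in medium with 2% charcoal-stripped FBS were treated with compounds plus 1 nM (final) promegestone (R5020) for 16 hr at 37C. LiveBLAzer B/G FRET substrate was then added for 2 h at room temperature; signal is cleaved/uncleaved substrate ratio versus DMSO.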

[7] = TOX21_PR_BLA_Followup_Agonist_viability: Viability Assessment in the Tox21 HEK293 Progesterone Receptor (PR) Agonism Beta-lactamase Follow-Up Assay (AID 2283935);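 note: signal loss means lower viability so actives are cytotoxic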
Summary of the method: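 PR-UAS-bla HEK293T cells in 2% charcoal-stripped FBS medium, compound added after 6 hr plating, 16 hr at 37C/5% CO2. After bla FRET read, CellTiter-Glo added; luminescence read after 30 min at room temperature; signal loss marks cytotoxicity.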

PGR (gene 5241) [8] = target: PGR (gene 5241) (UniProt P06401); assay: TOX21_PR_LUC_Followup_Antagonist: Tox21 HEK293 Progesterone Receptor (PR) Antagonism Luciferase Follow-Up Assay (AID 2283938);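 note: curve fitted upward as signal gain over DMSO baseline despite antagonist label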
Summary of the method: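 Luminescence from ONE-Glo reagent, measured after 30 min at room temperature, served as readout. Cells (HEK293 carrying PR-A-luc) had been treated 16 h at 37C with DMSO-dissolved compounds. Activity was fitted against DMSO controls.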

[9] = TOX21_PR_LUC_Followup_Antagonist_viability: Viability Assessment in the Tox21 HEK293 Progesterone Receptor (PR) Antagonism Luciferase Follow-Up Assay (AID 2283940)
Summary of the method: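 HEK293-PR-A-luc cells, precultured 5 days in assay medium with 10% charcoal-stripped FBS, were seeded at 3,000 cells/well, treated with compounds in DMSO for 16 h at 37C, and viability was read as cellular ATP by CellTiter-Glo luminescence.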

[10] = TOX21_PR_LUC_Followup_Agonist_viability: Viability Assessment in the Tox21 HEK293 Progesterone Receptor (PR) Agonism Luciferase Follow-Up Assay (AID 2283941);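 note: loss of signal means cytotoxicity so actives lower viability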
Summary of the method: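 HEK293-PR-A-luc cells, pre-cultured 5 days in 10% charcoal-stripped FBS, were seeded at 3,000 cells/well, rested 5 h at 37C, then given compound in DMSO for 16 h at 37C. Cellular ATP was read by CellTiter-Glo luminescence; signal loss indicates cytotoxicity.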

[11] = target: Thyroid hormone receptor alpha (Rattus norvegicus) + Thyroid hormone receptor beta (Rattus norvegicus) (UniProt P18113+P63059); assay: TOX21_TR_LUC_GH3_Antagonist_Followup: Tox21 GH3 Thyroid Hormone Receptor Antagonism Luciferase Follow-Up Assay (AID 2283942)
Summary of the method: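 Rat pituitary GH3 cells with a TRα/TRβ-driven luciferase reporter, 5 h attachment, then 15 concentrations (92 uM to 5nM final) plus 1.0 nM T3 agonist, 24 h at 37C/5% CO2. ONE-Glo luminescence; signal change fitted against DMSO baseline.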

THRA (gene 7067) = THRA (gene 7067) (UniProt P10827); assay: TOX21_TRA_COA_Antagonist_Followup_ratio: Tox21 Thyroid Hormone Receptor alpha Antagonism through Coactivator Recruitment Follow-Up Assay, Ratio (AID 2283953)
Summary of the method: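 This follow-up to the GH3 luciferase screen checks specificity in a cell-free format. It measures SRC-2 coactivator peptide binding to TRα LBD by TR-FRET and scores loss of ratio signal relative to DMSO.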

THRB (gene 7068) [12] = target: THRB (gene 7068) (UniProt P10828); assay: TOX21_TRB_BLA_Antagonist_Followup_ratio: Tox21 Thyroid Hormone Receptor beta Antagonism Beta-lactamase (BLA) Follow-Up Assay, Ratio (AID 2283958)
Summary of the method: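 GAL4-DBD/human TRβ-LBD fusion in GeneBLAzer UAS-bla HEK293T cells, 3,000 cells/well in phenol red-free DMEM with 2% charcoal-stripped FBS; compounds at 11 concentrations in triplicate, 18 h at 37C. CCF4-AM substrate 2 h, 460:530 nm ratio relative to DMSO.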

THRB (gene 7068) [13] = target: THRB (gene 7068) (UniProt P10828); assay: TOX21_TRB_COA_Antagonist_Followup_ratio: Tox21 Thyroid Hormone Receptor beta Antagonism through Coactivator Recruitment Follow-Up Assay, Ratio (AID 2283967)
Summary of the method: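 Cell-free TR-FRET coactivator recruitment with GST-tagged TRβ LBD (5.0 nM) and fluorescein-labeled SRC-2 peptide (200 nM) detected by terbium anti-GST antibody (2 nM). The 520:495 nm emission ratio was normalized to DMSO (0%) and T3 (100%).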

[14] = TOX21_TR_RXR_BLA_Antagonist_Followup_viability: Viability Assessment in the Tox21 Thyroid Hormone Receptor beta Retinoid X Receptor alpha (RXRa) Antagonism Beta-lactamase (BLA) Follow-Up Assay (AID 2283979)
Summary of the method: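 RXRa-UAS-bla HEK293T cells seeded 2,500/well in phenol red-free DMEM with 2% charcoal-stripped FBS, attached 5 h, then exposed to compounds at 11 concentrations in triplicate for 16 h at 37C/5% CO2. Viability read by CellTiter-Glo ATP luminescence; bidirectional fit versus DMSO.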

Measured: AC50

Chain of Cellular tumor antigen p53 (Homo sapiens) (P04637 whole entry, looked up): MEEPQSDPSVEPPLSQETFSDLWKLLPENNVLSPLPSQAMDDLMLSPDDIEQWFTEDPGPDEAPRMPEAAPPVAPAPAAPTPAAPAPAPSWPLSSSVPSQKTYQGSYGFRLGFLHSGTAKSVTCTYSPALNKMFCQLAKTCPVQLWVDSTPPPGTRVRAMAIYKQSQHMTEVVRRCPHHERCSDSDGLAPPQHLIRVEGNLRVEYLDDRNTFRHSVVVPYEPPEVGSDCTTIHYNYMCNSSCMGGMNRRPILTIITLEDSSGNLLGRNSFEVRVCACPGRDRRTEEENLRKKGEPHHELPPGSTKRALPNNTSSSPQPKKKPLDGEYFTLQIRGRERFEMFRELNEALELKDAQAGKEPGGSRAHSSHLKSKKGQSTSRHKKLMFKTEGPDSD
Chain of THRB (gene 7068) (P10828 whole entry, looked up, the tested form may be a part): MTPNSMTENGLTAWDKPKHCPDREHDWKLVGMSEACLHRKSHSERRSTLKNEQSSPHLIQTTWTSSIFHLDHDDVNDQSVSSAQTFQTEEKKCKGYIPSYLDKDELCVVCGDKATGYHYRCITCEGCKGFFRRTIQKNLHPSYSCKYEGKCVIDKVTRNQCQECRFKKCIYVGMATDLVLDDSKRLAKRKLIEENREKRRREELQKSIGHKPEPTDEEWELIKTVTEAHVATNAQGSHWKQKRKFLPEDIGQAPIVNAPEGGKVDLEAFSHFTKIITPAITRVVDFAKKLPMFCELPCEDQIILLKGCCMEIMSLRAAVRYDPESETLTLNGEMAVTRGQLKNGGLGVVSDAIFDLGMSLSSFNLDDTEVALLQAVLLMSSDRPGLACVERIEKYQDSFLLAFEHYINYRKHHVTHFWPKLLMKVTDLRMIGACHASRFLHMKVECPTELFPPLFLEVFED
Chain of PGR (gene 5241) (P06401 whole entry, looked up): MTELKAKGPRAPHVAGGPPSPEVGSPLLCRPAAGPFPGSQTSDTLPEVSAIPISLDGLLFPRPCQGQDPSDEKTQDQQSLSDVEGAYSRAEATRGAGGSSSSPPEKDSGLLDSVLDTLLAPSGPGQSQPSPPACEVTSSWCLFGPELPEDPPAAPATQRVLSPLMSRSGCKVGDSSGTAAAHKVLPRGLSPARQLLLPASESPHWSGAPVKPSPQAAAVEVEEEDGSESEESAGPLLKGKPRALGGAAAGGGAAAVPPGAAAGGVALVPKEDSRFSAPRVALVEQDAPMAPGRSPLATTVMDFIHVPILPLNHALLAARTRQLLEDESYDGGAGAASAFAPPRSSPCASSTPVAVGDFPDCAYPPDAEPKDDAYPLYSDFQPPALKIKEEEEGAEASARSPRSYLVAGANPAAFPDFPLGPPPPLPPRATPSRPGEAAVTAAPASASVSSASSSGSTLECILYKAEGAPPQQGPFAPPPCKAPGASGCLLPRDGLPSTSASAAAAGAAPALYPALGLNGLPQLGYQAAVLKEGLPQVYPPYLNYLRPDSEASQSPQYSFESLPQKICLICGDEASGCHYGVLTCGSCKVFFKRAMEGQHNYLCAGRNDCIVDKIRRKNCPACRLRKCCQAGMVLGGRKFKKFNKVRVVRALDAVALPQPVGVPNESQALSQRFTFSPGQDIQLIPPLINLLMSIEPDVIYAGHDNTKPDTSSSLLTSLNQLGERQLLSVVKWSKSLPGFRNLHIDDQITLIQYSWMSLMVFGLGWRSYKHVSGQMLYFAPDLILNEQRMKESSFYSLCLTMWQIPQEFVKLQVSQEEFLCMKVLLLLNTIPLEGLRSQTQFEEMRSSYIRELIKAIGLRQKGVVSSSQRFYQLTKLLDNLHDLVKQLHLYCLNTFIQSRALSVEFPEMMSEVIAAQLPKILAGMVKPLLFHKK
Chain of THRA (gene 7067) (P10827 whole entry, looked up, the tested form may be a part): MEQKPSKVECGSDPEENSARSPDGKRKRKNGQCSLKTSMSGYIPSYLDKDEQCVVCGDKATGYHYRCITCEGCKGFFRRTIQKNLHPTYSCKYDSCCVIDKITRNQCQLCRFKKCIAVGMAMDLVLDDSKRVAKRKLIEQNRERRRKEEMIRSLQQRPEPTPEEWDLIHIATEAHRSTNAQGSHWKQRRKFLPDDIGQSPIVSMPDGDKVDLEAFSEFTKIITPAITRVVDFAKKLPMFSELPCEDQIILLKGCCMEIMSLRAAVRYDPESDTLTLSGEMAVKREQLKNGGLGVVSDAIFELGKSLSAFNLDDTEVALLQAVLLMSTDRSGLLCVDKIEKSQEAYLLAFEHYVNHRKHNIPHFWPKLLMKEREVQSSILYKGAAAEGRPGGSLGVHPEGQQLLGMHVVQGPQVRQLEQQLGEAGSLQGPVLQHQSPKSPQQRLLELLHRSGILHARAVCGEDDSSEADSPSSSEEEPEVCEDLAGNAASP

CC=CC1=C(C(=O)O)N2C(=O)[C@@H](NC(=O)[C@H](N)c3ccc(O)cc3)[C@H]2SC1
inactive: [1] | [2] | [3] | [4]

CNS(=O)(=O)CCc1ccc2[nH]cc(C3CCN(C)CC3)c2c1
inactive: [1] | [5] | [3] | [4]

Nc1ccc2c3c(cccc13)-c1ccccc1-2
inactive: [1] | [5] | [3]

CN(C)CCCN1c2ccccc2C(C)(C)c2ccccc21
inactive: [1] | [2]

O=c1[nH]cnc2ccccc12
inactive: [1] | [5] | [2] | [3] | [4]

O=C1c2ccccc2CN2C(=O)c3ccccc3CN12
inactive: [1] | [5] | [2] | [4]

O=C(O)c1cc2ccccc2c(Cc2c(O)c(C(=O)O)cc3ccccc23)c1O
inactive: [1] | [5] | [2] | [3] | [4]

O=C1C=CCCC1
inactive: [1] | [2] | [3]

Cn1ccc2cc3c(cc21)CCN3C(=O)Nc1cccnc1
inactive: [1] | [5] | [2] | [4]

C[C@H]1C[C@H]2[C@@H]3CCC4=CC(=O)C=C[C@]4(C)[C@@]3(Cl)[C@@H](O)C[C@]2(C)[C@@]1(O)C(=O)CO
inactive: [1] | [5] | [3] | [4] | PGR (gene 5241) [6] | [7] | PGR (gene 5241) [8] | [9] | [10]

O=C1NC2CCCCN2C12CCN(CCCN1c3ccccc3CCc3ccc(Cl)cc31)CC2 (configuration not stated)
inactive: [4]
active: [1] 37.5 µM | [5] 43 µM

CC(=O)Nc1cccc(C)c1
inactive: [1] | [5] | [3] | [4]

O=C(CCCCCCCCC#CI)Oc1ccccc1
inactive: [1] | [5] | [4] | [11] | THRA (gene 7067) | THRB (gene 7068) [12] | THRB (gene 7068) [13] | [14]

CN1C(CCl)Nc2cc(Cl)c(S(N)(=O)=O)cc2S1(=O)=O (configuration not stated)
inactive: [1] | [5] | [2] | [4]
